Rows were chosen to be rich in hits. Some 1.1% of all compounds tested hit in one or more screens of this group.
ID4 SMM: binders of human ID4 protein; small molecule microarray, Flag-ID4 binding, fluorescence F/B; 31,000 compounds, 1.2% hits; AID 624137; calls only; P47928; call rule not given here;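 further: a binder raises fluorescence above local background on the spot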
STK33 kin inh: human STK33 kinase inhibition | Q9BYT3 | ADP-Glo luminescence, MBP substrate | inhibition, % at 12.5 µM | 27,000 compounds, 0.44% hits | AID 2322; in the data active means inhibition above about 20%
Target sequence (Q9BYT3 whole entry, looked up): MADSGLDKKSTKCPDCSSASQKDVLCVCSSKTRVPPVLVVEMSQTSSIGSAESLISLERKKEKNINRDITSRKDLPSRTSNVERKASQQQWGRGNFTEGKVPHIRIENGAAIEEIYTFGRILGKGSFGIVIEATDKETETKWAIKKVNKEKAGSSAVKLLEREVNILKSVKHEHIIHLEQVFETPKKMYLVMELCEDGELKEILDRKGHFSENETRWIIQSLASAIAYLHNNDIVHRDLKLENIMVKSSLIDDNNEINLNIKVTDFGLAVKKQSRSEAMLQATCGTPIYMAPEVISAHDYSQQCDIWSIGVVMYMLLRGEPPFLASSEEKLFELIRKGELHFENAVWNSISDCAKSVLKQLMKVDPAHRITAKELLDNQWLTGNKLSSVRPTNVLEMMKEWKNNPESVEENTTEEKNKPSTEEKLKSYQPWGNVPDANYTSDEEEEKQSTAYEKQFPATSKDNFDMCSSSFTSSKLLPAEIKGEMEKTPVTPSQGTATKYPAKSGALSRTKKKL
Numbers stand for hits; n = inactive; x = no result shown; + = active, no number.

SMILES	ID4 SMM	STK33 kin inh
COC(=O)c1cc(OC)c(OC)cc1NC(=S)N1CCC(C(N)=O)(N2CCCCC2)CC1	+	n
O=C(CCc1ccc(O)cc1)c1c(O)cc(O)cc1O	x	35
O=C(CS)NCCCCCCNC(=O)[C@@H]1C[C@@H]2C(=O)NCC(=O)N2[C@@H]1c1ccc(O)cc1	n	n
C/C=C/c1cnc2c(c1)C(=O)N([C@@H](C)CO)C[C@@H](C)[C@@H](CN(C)C(=O)NCCC)O2	n	x
COC(=O)Nc1nc2ccc(C(=O)c3ccccc3)cc2[nH]1	x	n
COC(=O)Nc1nc2ccc(C(=O)c3cccs3)cc2[nH]1	n	22
CNC[C@@H]1Oc2cc(C#Cc3ccccc3F)ccc2S(=O)(=O)N([C@H](C)CO)C[C@H]1C	n	x
Cc1scc(C(=O)Nc2cccc(Cn3cccn3)c2)c1-c1ccccc1	+	n
C[C@@H]1CN([C@H](C)CO)C(=O)c2cccc(NS(=O)(=O)c3cccs3)c2O[C@@H]1CN(C)Cc1ccc(Cl)c(Cl)c1	n	x
NC(=O)c1c(NC(=O)Cn2c(=O)oc3ccccc32)sc2c1CCCC2	n	n
COc1ccc(-c2cc(=O)[nH]c(SCC(=O)Nc3cccc(Cl)c3C)n2)cc1	n	n
Cc1ccc(S(=O)(=O)N(C(=O)C2CCCCC2)c2ccc3oc(=O)sc3c2)c(C)c1	n	x
CNC[C@@H]1OCCCC[C@H](C)Oc2ccc(NC(=O)Nc3ccc4c(c3)OCO4)cc2C(=O)N([C@H](C)CO)C[C@@H]1C	n	x
O=C(O)c1cccc(CSc2nnc(-c3ccco3)o2)c1	+	n
COc1ccc(S(=O)(=O)N(C)C[C@@H]2Oc3ccc(NC(=O)C4CC4)cc3C(=O)N([C@@H](C)CO)C[C@H]2C)cc1	n	x
CNC[C@H]1Oc2ccc(NC(=O)Nc3ccc4c(c3)OCO4)cc2C(=O)N([C@@H](C)CO)C[C@H]1C	+	x
C[C@H](CO)N1C[C@H](C)[C@@H](CN(C)C)Oc2ccc(NC(=O)Nc3ccc4c(c3)OCO4)cc2C1=O	n	x
Cc1cc(C)c(C)c(OCC(=O)NCc2ccco2)c1	n	n
Cn1c(SCC(=O)Nc2ccc(F)cc2)nnc1-c1ccc([N+](=O)[O-])cc1	n	27
CC1CNCCN1S(=O)(=O)c1cccc2cnccc12 (configuration not stated)	n	n
O=C(CCCCCCCCc1ccccc1)c1c(O)cc(O)cc1O	n	n
O=S(=O)(c1cccc2cnccc12)N1CCCNCC1	n	41
CCCNC(=O)Nc1ccc2c(c1)C(=O)N(C)C[C@@H](OC)[C@H](C)CN(C)[C@H](C)CO2	n	x
COc1cc(OC)cc(-c2nnc(SCc3cccc(C(=O)O)c3)o2)c1	n	n
COc1cc2c(cc1NC(=O)CCCN1C(=O)c3ccccc3C1=O)oc1ccccc12	n	n
SMILES	ID4 SMM	STK33 kin inh
C[C@H]1CN([C@@H](C)CO)C(=O)Cc2cc(NS(=O)(=O)c3ccc(Cl)cc3)ccc2O[C@@H]1CN(C)C(=O)Nc1ccccc1	x	n
O=c1[nH]c2ccccc2c2ccccc12	n	31
CNC[C@H]1OCCCC[C@@H](C)Oc2ccc(NS(=O)(=O)c3cccs3)cc2C(=O)N([C@H](C)CO)C[C@H]1C	n	x
CNC[C@@H]1OCCCC[C@H](C)Oc2ccc(NS(=O)(=O)c3cccs3)cc2C(=O)N([C@@H](C)CO)C[C@H]1C	n	x
C#Cc1cccc(Nc2ncnc3cc(OC)c(OC)cc23)c1	n	23
COc1ccc(S(=O)(=O)N(C)C[C@H]2Oc3ccc(NS(=O)(=O)c4ccccc4)cc3CC(=O)N([C@@H](C)CO)C[C@@H]2C)cc1	x	n
O=C(Cc1ccccc1)Nc1nc2ccc(Cl)cc2c2nc(-c3ccco3)nn12	n	x
O=[N+]([O-])c1ccccc1CN1CCN(CCO)CC1	+	n
COc1cccc(S(=O)(=O)N2CCCC2C(=O)O)c1 (configuration not stated)	n	n
C[C@@H]1CCCCO[C@@H](CN(C)C(=O)NC2CCCCC2)[C@@H](C)CN([C@H](C)CO)C(=O)c2cc(NC(=O)Nc3ccc(C(F)(F)F)cc3)ccc2O1	x	n
COc1cc2ncnc(Nc3ccc(OCc4ccccc4)cc3)c2cc1OC	x	n
Cc1c(Cl)cccc1NC(=O)Nc1cccc(Cn2cccn2)c1	n	n
CCN1C(=O)c2cccc3c(S(=O)(=O)N4CCCC4C(=O)O)ccc1c23 (configuration not stated)	+	n
O=Cc1c2[nH]c3ccccc3c2cc2[nH]c3ccccc3c12	n	n
COc1cc2ncnc(Nc3ccc(Cl)cc3F)c2cc1OC	n	26
CC(=O)OC1CCC(C)(O)C2OC(CC1(C)O)C(C(C)C)C2OC(=O)/C=C/c1ccccc1 (configuration not stated)	n	n
CNC[C@@H]1Oc2ccc(NC(=O)Nc3ccc4c(c3)OCO4)cc2C(=O)N([C@H](C)CO)C[C@H]1C	+	x
NC(=O)c1c(NC(=O)C2CC(=O)N(c3ccccc3)C2)sc2c1CCCC2 (configuration not stated)	+	n
CNC[C@@H]1OCCCC[C@@H](C)Oc2ccc(NS(=O)(=O)c3cccs3)cc2C(=O)N([C@@H](C)CO)C[C@H]1C	+	x
CNC[C@H]1OCCCC[C@@H](C)Oc2ccc(NC(=O)Nc3ccc4c(c3)OCO4)cc2C(=O)N([C@@H](C)CO)C[C@H]1C	+	x
O=[N+]([O-])c1ccc(O)c(C(c2c[nH]c3ccccc23)c2c[nH]c3ccccc23)c1	n	n
C[C@@H]1CN([C@H](C)CO)C(=O)c2cccc(NS(=O)(=O)c3cn(C)cn3)c2O[C@H]1CN(C)C(=O)Nc1cccc2ccccc12	n	x
CC(C)NC(=O)N(C)C[C@H]1OCCCC[C@@H](C)Oc2ccc(NS(=O)(=O)c3ccc(Cl)cc3)cc2C(=O)N([C@H](C)CO)C[C@@H]1C	x	n
O=C(CSc1nnc(-c2ccc([N+](=O)[O-])cc2)n1-c1ccccc1)Nc1ccc(F)cc1	n	n
COc1ccc(S(=O)(=O)N(C)C[C@H]2Oc3ccc(NC(=O)Cc4ccccc4)cc3C(=O)N([C@@H](C)CO)C[C@H]2C)cc1	n	n
SMILES	ID4 SMM	STK33 kin inh
Cc1cc(F)c(Nc2ncnc3cc(OCc4ccccc4)ccc23)cc1O	n	x
O=[N+]([O-])c1ccccc1S(=O)(=O)N1CCN(Cc2cccc(OCCO)c2)CC1	n	n
O=C1Cc2c([nH]c3ccc([N+](=O)[O-])cc23)-c2ccccc2N1	x	23
COC(=O)c1cc(OC)c(OC)cc1NC(=O)CN1CCCCC1	n	n
Cc1noc(C)c1NC(=O)Nc1ccc2c(c1)CC(=O)N([C@H](C)CO)C[C@H](C)[C@H](CN(C)Cc1ccc(-c3ccccc3)cc1)O2	x	n
Cc1noc(C)c1NC(=O)Nc1cccc2c1O[C@@H](CN(C)Cc1ccc3c(c1)OCO3)[C@H](C)CN([C@@H](C)CO)C2=O	n	x
COc1ccc(-c2cc(C)nc(SCC(=O)Nc3cccc(Cl)c3Cl)n2)cc1	+	n
C[C@@H]1CN([C@@H](C)CO)C(=O)c2cc(C#Cc3ccccc3F)cnc2O[C@@H]1CN(C)C	n	x
CC(C)NC(=O)N(C)C[C@@H]1OCCCC[C@@H](C)Oc2ccc(NC(=O)c3ccccc3)cc2C(=O)N([C@H](C)CO)C[C@@H]1C	x	n
CNC[C@H]1Oc2ccc(NC(=O)Nc3ccc4c(c3)OCO4)cc2C(=O)N([C@@H](C)CO)C[C@@H]1C	n	n
COc1ccc(-c2noc(CSc3nnc(-c4ccco4)n3-c3ccccc3)n2)cc1OC	n	n
CNC[C@H]1OCCCC[C@H](C)Oc2ccc(NS(=O)(=O)c3cccs3)cc2C(=O)N([C@@H](C)CO)C[C@@H]1C	+	x

Source: PubChem
